Records with an inconclusive call do not appear. Where a call stands in place of a potency, no number is given. Active and inactive are the calls of the source. Unless noted, calls follow the shape of the dose curve; as a rule, active = well fitted curve in the direction sought with a large enough effect; inconclusive = small, poorly fitted or top-dose-only effect, or another doubt; inactive = no such curve, though single readings can be large; an effect the other way counts as inactive or inconclusive.
Experiments:
[1] = biological target: RecQ-like DNA helicase BLM (Homo sapiens) (UniProt P54132); experiment: qHTS Validation Assay for Inhibitors of Bloom's syndrome helicase (BLM) (AID 2364)
Summary of the method: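 Forked 20-bp duplex substrate (200 nM, TAMRA/BHQ-2) plus 2 mM ATP added after 15 min compound preincubation with 50 nM enzyme, pH 8.0, poly(dI-dC) 2.5 ug/ml. Strand separation followed by fluorescence (525/598 nm) over 2 h, normalized to enzyme-free and DMSO controls.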

[2] = Cytometric Cell-Based qHTS for Inhibitors of the mTORC1 Signaling Pathway in MEF (Tsc2-/-, p53-/-) Cells (AID 2660);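 also: Tsc2 and p53 null MEFs carrying empty vector with compound for 24 h; percent of cells above a phospho-rpS6 to PI ratio cutoff in each well; series mostly up to about 38 µM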
Summary of the method: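 Immunofluorescence qHTS of rpS6 Ser235/236 phosphorylation: MEFs (Tsc2-/-, p53-/-) treated 24 h, 37 C, in DMEM + 10% FBS. Alexa-488 signal normalized to PI count, referenced to rapamycin (7.5 nM) and DMSO; PI cell number recorded for viability.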

[3] = High Content Imaging Cell-Based qHTS for Inhibitors of the mTORC1 Signaling Pathway in MEF (Tsc2-/-, p53-/-) Cells (AID 2666);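 also: percent of cells scored positive for phospho-rpS6 Ser235/236 immunostaining by imaging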; also: potency is read from the fitted curve at half-maximal effect
Summary of the method: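 Tsc2-/-, p53-/- MEFs (empty-vector stable) grown in DMEM + 10% FBS were exposed to compounds for 24 hrs at 37 degree Celsius, fixed, and stained with Alexa-488 anti-phospho-rpS6 Ser235/236 plus Hoechst. Imaging gave the percentage of positive cells per well.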

[4] = High Content Imaging Cell-Based qHTS for Inhibitors of the mTORC1 Signaling Pathway in MEF Cells (AID 2667);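 also: Tsc2-/- p53-/- MEFs stably re-expressing wild-type Tsc2 exposed 24 h; series mostly up to about 38 µM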
Summary of the method: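 Tsc2-/-, p53-/- MEFs stably re-expressing WT Tsc2, grown in DMEM + 10% FBS, were treated with compounds for 24 hrs at 37 degree Celsius, fixed, and stained with Alexa-488 phospho-rpS6 Ser235/236 antibody plus Hoechst; results given as % positive cells.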

[5] = Cytometry Cell-Based qHTS for Inhibitors of the mTORC1 Signaling Pathway in MEF cells (AID 2668); also: potency is read from the fitted curve at half-maximal effect
Summary of the method: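 WT MEFs (Tsc2-/-, p53-/- stably re-expressing WT Tsc2) in DMEM + 10% FBS received compounds 24 hrs after plating, for 24 hrs at 37 degree Celsius. Fixed cells stained with Alexa-488 anti-phospho-rpS6 Ser235/236 and propidium iodide; laser-scanning cytometry read-out.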

[6] = Validation screen for small molecules that induce DNA re-replication in MCF 10A normal breast cells (AID 463097); also: nearly all actives have a fitted effect of over 60% in size; also: potency is read from the fitted curve at half-maximal effect
Summary of the method: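 Readout: Hoechst nuclear fluorescence intensity, 405 ex / 500-530 em, by scanning plate imager; re-replication scored as increase in nuclei with elevated DNA content. Cells exposed to compound 48 hr, 37 C, 5% CO2 beforehand.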

[7] = biological target: Ubiquitin carboxyl-terminal hydrolase 2 (Homo sapiens) (UniProt O75604); experiment: qHTS Validation Assay for Inhibitors of Ubiquitin-specific Protease USP2a Using CHOP2 as the Reporter (AID 463106)
Summary of the method: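 Readout was coupled fluorescence (Ex 485/Em 531 nm), read 60 min after adding 25 nM final Ub-CHOP2 and 25 nM reporter substrate. Beforehand, 10 nM final USP2 core had 30 min at RT with compound in pH 8.0 buffer. Curves were fitted after normalization to NEM and flagged for artifacts using time-zero reads.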

[8] = biological target: DNA polymerase III PolC-type (Bacillus subtilis (strain 168)) (UniProt P13267); experiment: qHTS Validation Assay for the Inhibitors of DNA Replication in Gram-Positive Bacteria (AID 485295);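 also: PicoGreen fluorescence of double-stranded DNA made on primed circular M13 template; series mostly up to about 57 µM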
Summary of the method: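 Reconstituted B. subtilis holoenzyme (Pol III, beta clamp, SSB, primase) was preincubated with compound at room temperature, then given single-stranded circular M13Gori plus dNTPs and NTPs. EDTA-containing PicoGreen stopped the reaction, and dsDNA product was read by fluorescence.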

[9] = biological target: Tumor susceptibility gene 101 protein (Homo sapiens) (UniProt Q99816); experiment: qHTS Validation Assay for Iinhibitors of HIV-1 Budding by Blocking the Interaction of PTAP/TSG101 (AID 485342; calls by dose curve)
Summary of the method: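 Tsg101 binding domain (10 uM final) in pH 7.5 HEPES/NaCl/Tween 20/EDTA/TCEP buffer was mixed with pin-transferred compounds, then FITC-labeled PTAP peptide (50 nM final) was added; after 20 min at r.t., fluorescence polarization was read.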

[10] = qHTS Validation Assay to Find Inhibitors of Chronic Active B-Cell Receptor Signaling (AID 485345; active = well fitted curve in the direction sought with a large enough effect in the main read-out, with a control signal flat, not every such curve was filed as active)
Summary of the method: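 Read-out: ratio of filter-corrected green (IkappaBalpha fusion) to red (native) luciferase signal in doxycycline-induced TMD8 cells after 4 h at 37C. Titration spanned 46 uM–3 nM; Data were normalised to basal cells and 10 uM MG-132 wells.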

Sequence of Ubiquitin carboxyl-terminal hydrolase 2 (Homo sapiens) (O75604 whole entry, looked up): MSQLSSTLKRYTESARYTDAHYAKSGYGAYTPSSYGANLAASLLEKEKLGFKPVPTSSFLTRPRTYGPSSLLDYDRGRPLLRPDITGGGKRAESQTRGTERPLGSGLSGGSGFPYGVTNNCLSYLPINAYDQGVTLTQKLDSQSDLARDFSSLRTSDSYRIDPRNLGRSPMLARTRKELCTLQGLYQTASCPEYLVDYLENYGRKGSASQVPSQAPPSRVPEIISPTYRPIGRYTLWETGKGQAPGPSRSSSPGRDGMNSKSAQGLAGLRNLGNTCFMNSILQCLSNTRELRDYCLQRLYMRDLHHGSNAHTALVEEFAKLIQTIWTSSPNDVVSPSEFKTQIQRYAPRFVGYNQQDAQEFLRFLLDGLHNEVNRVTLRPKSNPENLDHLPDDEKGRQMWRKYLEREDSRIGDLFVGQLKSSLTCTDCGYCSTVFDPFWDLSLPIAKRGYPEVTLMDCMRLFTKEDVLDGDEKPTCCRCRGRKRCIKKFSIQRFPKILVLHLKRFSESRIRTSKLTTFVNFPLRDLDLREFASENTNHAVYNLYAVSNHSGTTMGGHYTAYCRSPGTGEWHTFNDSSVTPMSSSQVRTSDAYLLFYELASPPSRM
Sequence of DNA polymerase III PolC-type (Bacillus subtilis (strain 168)) (P13267 whole entry, looked up): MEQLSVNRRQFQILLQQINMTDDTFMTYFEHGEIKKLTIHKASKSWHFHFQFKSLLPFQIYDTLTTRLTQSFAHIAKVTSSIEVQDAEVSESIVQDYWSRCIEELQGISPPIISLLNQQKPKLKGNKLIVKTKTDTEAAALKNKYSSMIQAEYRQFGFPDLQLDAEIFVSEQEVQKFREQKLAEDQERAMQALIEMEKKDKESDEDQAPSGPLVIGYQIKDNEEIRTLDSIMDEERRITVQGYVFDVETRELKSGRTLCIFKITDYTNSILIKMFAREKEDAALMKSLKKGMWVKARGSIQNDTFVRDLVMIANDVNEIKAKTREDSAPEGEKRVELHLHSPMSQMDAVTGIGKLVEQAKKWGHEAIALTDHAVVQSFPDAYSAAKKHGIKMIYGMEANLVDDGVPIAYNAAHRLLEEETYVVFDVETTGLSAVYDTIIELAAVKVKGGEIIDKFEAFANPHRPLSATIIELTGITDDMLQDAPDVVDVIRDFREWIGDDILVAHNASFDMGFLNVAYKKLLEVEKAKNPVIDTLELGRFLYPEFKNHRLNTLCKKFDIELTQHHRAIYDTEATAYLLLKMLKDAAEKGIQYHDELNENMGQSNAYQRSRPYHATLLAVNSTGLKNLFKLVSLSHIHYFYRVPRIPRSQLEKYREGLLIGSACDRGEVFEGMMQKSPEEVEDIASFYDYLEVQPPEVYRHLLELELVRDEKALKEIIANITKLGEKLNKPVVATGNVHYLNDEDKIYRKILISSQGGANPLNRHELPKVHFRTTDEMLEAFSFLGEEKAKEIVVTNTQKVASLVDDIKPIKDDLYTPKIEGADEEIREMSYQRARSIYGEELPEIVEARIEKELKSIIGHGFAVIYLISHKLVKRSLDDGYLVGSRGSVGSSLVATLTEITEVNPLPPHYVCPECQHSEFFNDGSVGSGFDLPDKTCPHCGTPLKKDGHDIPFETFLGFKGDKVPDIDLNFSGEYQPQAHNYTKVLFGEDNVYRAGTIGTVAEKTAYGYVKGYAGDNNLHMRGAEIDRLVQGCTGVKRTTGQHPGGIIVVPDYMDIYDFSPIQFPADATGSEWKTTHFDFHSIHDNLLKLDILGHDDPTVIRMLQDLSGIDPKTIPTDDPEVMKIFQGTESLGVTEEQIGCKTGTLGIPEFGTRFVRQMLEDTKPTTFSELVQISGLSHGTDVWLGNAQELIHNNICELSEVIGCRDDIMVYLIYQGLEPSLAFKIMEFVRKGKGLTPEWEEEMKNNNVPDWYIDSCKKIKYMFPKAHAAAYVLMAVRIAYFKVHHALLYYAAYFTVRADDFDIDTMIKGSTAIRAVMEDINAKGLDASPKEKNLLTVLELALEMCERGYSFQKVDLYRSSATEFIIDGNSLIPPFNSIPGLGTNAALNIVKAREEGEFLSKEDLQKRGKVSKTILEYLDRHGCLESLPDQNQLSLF
Sequence of RecQ-like DNA helicase BLM (Homo sapiens) (P54132 whole entry, looked up): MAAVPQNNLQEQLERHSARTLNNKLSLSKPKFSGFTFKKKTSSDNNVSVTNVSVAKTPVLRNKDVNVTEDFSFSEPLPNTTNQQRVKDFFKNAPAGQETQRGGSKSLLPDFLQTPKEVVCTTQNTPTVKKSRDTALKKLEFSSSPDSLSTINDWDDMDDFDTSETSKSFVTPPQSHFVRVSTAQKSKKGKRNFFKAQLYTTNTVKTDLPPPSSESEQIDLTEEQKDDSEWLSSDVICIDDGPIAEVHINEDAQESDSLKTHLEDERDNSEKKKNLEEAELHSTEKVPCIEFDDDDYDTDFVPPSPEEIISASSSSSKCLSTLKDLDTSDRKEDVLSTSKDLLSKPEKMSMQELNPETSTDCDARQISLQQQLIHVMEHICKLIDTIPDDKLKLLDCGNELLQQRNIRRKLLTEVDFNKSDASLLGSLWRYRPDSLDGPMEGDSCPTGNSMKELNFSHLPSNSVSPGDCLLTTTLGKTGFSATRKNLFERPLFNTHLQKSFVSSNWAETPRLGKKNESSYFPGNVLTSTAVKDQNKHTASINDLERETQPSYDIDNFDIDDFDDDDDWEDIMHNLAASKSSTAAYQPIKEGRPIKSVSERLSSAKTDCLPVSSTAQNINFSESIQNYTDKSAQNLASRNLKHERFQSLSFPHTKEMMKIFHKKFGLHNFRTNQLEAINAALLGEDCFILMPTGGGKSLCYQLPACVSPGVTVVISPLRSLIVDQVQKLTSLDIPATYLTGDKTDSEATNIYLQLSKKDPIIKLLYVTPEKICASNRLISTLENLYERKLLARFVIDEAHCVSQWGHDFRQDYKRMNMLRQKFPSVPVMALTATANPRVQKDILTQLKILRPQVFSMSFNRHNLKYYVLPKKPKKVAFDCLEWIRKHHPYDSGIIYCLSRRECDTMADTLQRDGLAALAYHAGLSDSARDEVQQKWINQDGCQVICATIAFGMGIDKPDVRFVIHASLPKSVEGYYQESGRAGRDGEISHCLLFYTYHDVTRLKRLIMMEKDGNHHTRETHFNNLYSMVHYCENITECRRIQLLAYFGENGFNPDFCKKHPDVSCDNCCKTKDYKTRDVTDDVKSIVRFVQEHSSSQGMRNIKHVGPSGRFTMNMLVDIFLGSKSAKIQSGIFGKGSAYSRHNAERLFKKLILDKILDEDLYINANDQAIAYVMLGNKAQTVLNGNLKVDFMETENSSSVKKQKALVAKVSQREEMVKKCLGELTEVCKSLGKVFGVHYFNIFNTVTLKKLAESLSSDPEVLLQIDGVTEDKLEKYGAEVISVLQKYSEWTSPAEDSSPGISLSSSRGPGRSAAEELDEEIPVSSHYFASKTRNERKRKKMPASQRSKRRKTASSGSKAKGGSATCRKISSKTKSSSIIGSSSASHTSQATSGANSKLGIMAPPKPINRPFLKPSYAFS
Sequence of Tumor susceptibility gene 101 protein (Homo sapiens) (Q99816 whole entry, looked up, the tested form may be a part): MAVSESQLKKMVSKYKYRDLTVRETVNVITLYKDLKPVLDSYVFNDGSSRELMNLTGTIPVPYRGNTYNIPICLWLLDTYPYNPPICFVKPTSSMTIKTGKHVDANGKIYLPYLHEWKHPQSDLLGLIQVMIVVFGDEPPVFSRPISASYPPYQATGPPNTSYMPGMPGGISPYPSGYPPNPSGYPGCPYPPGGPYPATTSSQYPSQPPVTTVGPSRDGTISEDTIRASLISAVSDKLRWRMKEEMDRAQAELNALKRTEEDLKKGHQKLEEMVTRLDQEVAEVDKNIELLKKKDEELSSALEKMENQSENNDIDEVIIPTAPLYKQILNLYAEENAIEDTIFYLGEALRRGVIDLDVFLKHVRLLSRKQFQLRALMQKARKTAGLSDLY

Row | Compound | outcome [1] | outcome [2] | Potency [3] | outcome [4] | Potency [5] | Potency [6] | outcome [7] | outcome [8] | outcome [9] | outcome [10]
1 | CCCCS(=N)(=O)CCC(N)C(=O)O (configuration not stated) | inactive | inactive | inactive | inactive | inactive | inactive | inactive | inactive | inactive | inactive
2 | Cc1ccc(S(=O)(=O)N[C@@H](Cc2ccccc2)C(=O)CCl)cc1 |  |  |  |  |  |  | inactive | inactive | inactive | 
3 | CC(C)NCC(O)c1ccc(NS(C)(=O)=O)cc1 (configuration not stated) |  | inactive | inactive | inactive | inactive | inactive | inactive | inactive | inactive | inactive
4 | CCN(CC)CCn1c(=O)c(Cc2ccc(OC)cc2)nc2ccccc21 |  | inactive | inactive | inactive | inactive |  | inactive | inactive | inactive | 
5 | CC(=O)[C@H]1CC[C@H]2[C@@H]3CCC4=CC(=O)CC[C@]4(C)[C@H]3CC[C@]12C | inactive | inactive | inactive | inactive | inactive | inactive | inactive | inactive | inactive | 
6 | CC(C)(C)NC(=O)[C@H]1CC[C@H]2[C@@H]3CC[C@H]4NC(=O)C=C[C@]4(C)[C@H]3CC[C@]12C |  |  |  |  |  | inactive |  |  |  | 
7 | COc1cc2nc(N3CCCN(C)CC3)nc(NC3CCN(Cc4ccccc4)CC3)c2cc1OC |  |  | 2.61 µM (active) |  | 6.56 µM (active) |  | inactive | inactive | inactive | 
8 | NC(=O)c1ccc2[nH]ccc2c1 |  | inactive | inactive | inactive | inactive |  | inactive | inactive | inactive | inactive
9 | NC(=O)c1cccc(N)c1 | inactive | inactive | inactive | inactive | inactive | inactive | inactive | inactive | inactive | inactive
10 | O=C(O)C1CCCN(CCC=C(c2ccccc2)c2ccccc2)C1 (configuration not stated) | inactive | inactive | inactive | inactive | inactive | inactive | inactive | inactive | inactive | inactive
11 | Nc1nc(N)c2nc(CNc3ccc(C(=O)NC(CCC(=O)O)C(=O)O)cc3)cnc2n1 (configuration not stated) |  | inactive | inactive | inactive | inactive | inactive | inactive | inactive | inactive | inactive
12 | CC1CC2C3CCC4=CC(=O)C=C[C@]4(C)[C@@]3(F)[C@@H](O)C[C@]2(C)[C@@]1(O)C(=O)CO (some centres not stated) |  | inactive | inactive | inactive | inactive |  | inactive | inactive | inactive | 
13 | CCN(CC)CC#CCOC(=O)C(O)(c1ccccc1)C1CCCCC1 (configuration not stated) | inactive | inactive | inactive | inactive | inactive | inactive | inactive | inactive | inactive | inactive
14 | CCN1CCCC1CNC(=O)c1cc(S(N)(=O)=O)ccc1OC (configuration not stated) |  | inactive | inactive | inactive | inactive | inactive | inactive | inactive | inactive | inactive
15 | COc1cc2ncnc(Nc3cccc(Cl)c3)c2cc1OC |  | inactive | inactive | inactive | inactive |  | inactive | inactive | inactive | 
16 | OCc1ccc(-c2nn(Cc3ccccc3)c3ccccc23)o1 |  | inactive | inactive | inactive | inactive | 12.6 µM (active) | inactive | inactive | inactive | 
17 | N[C@@H](Cc1ccc(O)c(O)c1)C(=O)O |  | inactive | inactive | inactive | inactive |  |  | inactive | inactive | inactive
18 | CC1=C(C(=O)O)N2C(=O)[C@@H](NC(=O)C(N)c3ccccc3)[C@H]2SC1 (some centres not stated) |  |  | inactive | inactive | inactive | inactive | inactive | inactive | inactive | inactive

— PubChem BioAssay (NCATS)
